Assay results: PubChem BioAssay (NCATS)
Inconclusive results are not listed. Calls of active or inactive are those of the source. Calls come from the whole dose curve; as a rule, active = well fitted inhibition curve with a large enough effect; inconclusive = small, poorly fitted or top-dose-only effect; inactive = flat fitted curve, though single readings scatter. Where a SMILES comes first, the peptide text is derived from it. [ ]: non-standard residue; d: D form.
% is set by controls: 0 for no effect and ±100 for the full control effect.

What follows are compounds tested against Calcium and integrin-binding protein 1 (Homo sapiens) (UniProt Q99828) (assay: Primary qHTS for Identification of Calcium Integrin Binding Protein 1 (CIB1) Competitor (AID 1508620; note: top concentration of the series differs between compounds)). Settings: CIB1-GST / FITC-alphaIIb peptide fluorescence polarization; series mostly up to 57.7 µM; activity change, negative = inhibition: at the top concentration.
Sequence of Calcium and integrin-binding protein 1 (Homo sapiens) (Q99828 whole entry, looked up): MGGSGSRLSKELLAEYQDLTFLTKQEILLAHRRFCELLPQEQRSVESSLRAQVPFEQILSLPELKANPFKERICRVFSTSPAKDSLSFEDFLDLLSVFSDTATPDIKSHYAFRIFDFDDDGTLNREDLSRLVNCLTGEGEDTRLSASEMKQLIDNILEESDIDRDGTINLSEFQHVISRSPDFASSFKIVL
Procedure, shortened: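 Fluorescence polarization competition: GST-tagged CIB1 (1 uM final) preincubated with compound 15 min at room temperature, then FITC-labelled alphaIIb peptide (100 nM final) added. After 15 min at room temperature, polarization read at Ex 480/Em 540.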
In the case of CCC(C)(O)C(O)C(=O)OCc1ccc(O[C@@H]2O[C@H](CO)[C@@H](O)[C@H](O)[C@H]2O)cc1 (stereo partly specified), the “activity change, negative = inhibition” value is reported as 3.7% (inactive).
C[C@@H]1O[C@@H](O[C@H]2[C@H](O)[C@@H](C(=O)O)O[C@@H](O[C@H]3CC[C@@]4(C)C(CC[C@]5(C)C4CC=C4C6CC(C)(C)CC[C@]6(C(=O)O)CC[C@]45C)C3(C)C)[C@@H]2O[C@@H]2O[C@H](CO)[C@@H](O)[C@H](O)[C@H]2O)[C@H](O)[C@H](O)[C@H]1O (stereo partly specified) was tested, and the “activity change, negative = inhibition” value was 2.54% [at 30.2 µM] (inactive).
With COC(=O)C1=CO[C@@H](O[C@@H]2O[C@H](COC(=O)/C=C/c3cc(OC)c(O)c(OC)c3)[C@@H](O)[C@H](O)[C@H]2O)[C@@H]2C(CO)=CC[C@H]12 the “activity change, negative = inhibition” value was 0.0968% [at 30.2 µM] (inactive).
For CC(/C=C/C1(O)C(C)(C)CC(O)CC1(C)O)OC1OC(CO)C(O)C(O)C1O (stereo unspecified), the “activity change, negative = inhibition” value was 1.18% (inactive).
O=C(O)C[C@@H](NC(=O)c1cc(-c2ccc(-c3ccncc3)cc2)cs1)c1ccccc1 was tested, and the “activity change, negative = inhibition” value was -11.6% [at 114 µM] (inactive).
O=C(O[C@H]1[C@@H]2C[C@@H]3OC[C@@](O)([C@H]2[C@H](O[C@@H]2O[C@H](CO)[C@@H](O)[C@H](O)[C@H]2O)O3)[C@@H]1O)c1ccccc1 was tested, and the “activity change, negative = inhibition” value was -2.11% (inactive).
C=C1C(=O)OC2/C=C(\C)CC/C=C(\C(=O)O)CC/C=C(\C)CCC12 (stereo unspecified) was tested, and the “activity change, negative = inhibition” value was -6.26% (inactive).
With CC1[C@@H](O)[C@@H](O)C2[C@]3(C)C(C[C@H]4OC(=O)[C@H](O)[C@]1(O)[C@@]24C)C(C)(O)C[C@H](O)[C@H]3O (stereo partly specified) the “activity change, negative = inhibition” value was -5.08% (inactive).
In the case of CC(=O)O[C@@H]1[C@H](O[C@@H]2O[C@H](CO)[C@@H](O)[C@H](O)[C@H]2O)[C@@H](O[C@@H]2O[C@@H](C)[C@H](O)[C@@H](O[C@@H]3O[C@H](CO)[C@@H](O)[C@H](O)[C@H]3O)[C@H]2O)[C@H](OC(=O)C23CCC4(C)C(=CCC5C6(C)CC(O)C(O[C@@H]7O[C@H](C(=O)O)[C@@H](O)[C@H](O)[C@H]7O)C(C)(C(=O)O)C6CCC54C)C2CC(C)(C)CC3O)O[C@@H]1C (stereo partly specified), the activity change, negative = inhibition is reported as 4.49% [at 12.4 µM] (inactive).
With O=C(CCO[C@@H]1O[C@H](CO)[C@@H](O)[C@H](O)[C@H]1O)c1ccc(O)cc1 the “activity change, negative = inhibition” value was 4.38% (inactive).
In the case of COc1cc2c(cc1O)C1(OC)Cc3ccc4c(c3C1N(C)CC2)OCO4 (stereo unspecified), the “activity change, negative = inhibition” value is reported as 1.8% (inactive).
CCC(C)(O)C(O)C(=O)OCc1ccc(O[C@@H]2O[C@H](CO)[C@@H](O)[C@H](O)[C@H]2O)c(OC)c1 (stereo partly specified) was tested, and the “activity change, negative = inhibition” value was -6.18% (inactive).
O=C1NC(Cc2ccc(O)cc2)C(=O)N2CCCC12 (stereo unspecified) was tested, and the “activity change, negative = inhibition” value was -3.54% [at 114 µM] (inactive).
With C[C@@H]1O[C@@H](O[C@H]2[C@H](O[C@H]3CO[C@@H](O[C@H]4CC[C@@]5(C)C(CC[C@]6(C)C5CC[C@]57OC[C@@]8(CC[C@](C)(CO)CC85)[C@H](O)C[C@]76C)C4(C)C)[C@H](O[C@@H]4O[C@H](CO)[C@@H](O)[C@H](O)[C@H]4O)[C@H]3O)O[C@H](CO)[C@@H](O)[C@@H]2O)[C@H](O)[C@H](O)[C@H]1O (stereo partly specified) the “activity change, negative = inhibition” value was 6.02% [at 30.2 µM] (inactive).
In the case of COC(=O)[C@]12C(=O)C(C)=C(O)[C@@]1(C)C(C)=CC1[C@@]34CC[C@@H](OC(C)=O)C(C)(C)C3[C@H](C[C@]12C)OC4=O (stereo partly specified), the “activity change, negative = inhibition” value is reported as -5.38% (inactive).
For Cc1coc2c1CC1OC1(C)CCC1OC1(C)C2 (stereo unspecified), the “activity change, negative = inhibition” value was 2.45% [at 114 µM] (inactive).
With CC1(C)CCC2(C(=O)OC3OC(COC4OC(CO)C(O)C(O)C4O)C(O)C(O)C3O)CCC3(C)C(=CCC4C5(C)CCC(O)C(C)(C(=O)O)C5CCC43C)C2C1O (stereo unspecified) the “activity change, negative = inhibition” value was 0.991% [at 30.2 µM] (inactive).
With C=C1CC23CCC4[C@@](C)(CCC[C@@]4(C)C(=O)O)C2CCC1C3 (stereo partly specified) the “activity change, negative = inhibition” value was -7.69% [at 114 µM] (inactive).
In the case of CC(=O)N[C@H](Cc1ccc(O)cc1)C(=O)N[C@H](CCCN=C(N)N)C(=O)N[C@H](Cc1ccccc1)C(N)=O (Ac-[dY]-[dR]-[dF]-NH2), the “activity change, negative = inhibition” value is reported as 1.93% [at 114 µM] (inactive).
C/C=C(\C)C(=O)O[C@@H]1CC2[C@@H](CC=C3C[C@@H](O[C@H]4C[C@H](OC)[C@H](O[C@H]5C[C@H](OC)[C@H](O[C@H]6C[C@H](OC)[C@H](O[C@H]7C[C@@H](OC)[C@H](O[C@@H]8O[C@H](CO)[C@@H](O)[C@H](O)[C@H]8O)[C@@H](C)O7)[C@@H](C)O6)[C@@H](C)O5)[C@@H](C)O4)CC[C@@]32C)[C@@]2(O)CC[C@H](C(C)=O)[C@@]12C (stereo partly specified) was tested, and the activity change, negative = inhibition was 0.036% [at 12.4 µM] (inactive).
CC(=O)O[C@H](C[C@@H](C)[C@H]1C(=O)[C@H](O)[C@@]2(C)[C@@H]3CCC4C(C)(C)[C@@H](O[C@@H]5OC[C@H](O)[C@H](O)[C@H]5O)CC[C@@]45C[C@@]35CC[C@]12C)[C@@H]1OC1(C)C (stereo partly specified) was tested, and the “activity change, negative = inhibition” value was 2.19% [at 30.2 µM] (inactive).
